# Screening results deposited in PubChem BioAssay by National Center for Advancing Translational Sciences (NCATS).
# Rows were chosen to be rich in hits. Some 8.8% of all compounds tested hit in one or more screens of this group.
# HT1080NT lethal = kills 2HG-producing HT-1080-NT fibrosarcoma cells. HT-1080-NT fibrosarcoma viability, CellTiter-Glo ATP luminescence, 48 h. Potency, µM (doses to about 46.1 µM), for the others: top-dose activity, negative = less viability, hits mostly cytotoxic. 1.6% of 360,000 active;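 note: NT is the 2HG producing partner of a matched IDH1 knockdown line; potency is the fitted concentration of half-maximal effect; 0% = DMSO-treated cells and -100% = media-only wells without cells; nearly all actives have a fitted effect of over 55% in size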
#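 Fibrosarcoma NT cells, 750 per well in 5% FBS RPMI, were exposed to compound for 48 hours. Viability: CellTiter-Glo luminescence.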
# HT1080 IDH1KD tx = toxicity to HT-1080 IDH1 knockdown cells (counter line); HT-1080 IDH1 knockdown viability, ATP luminescence, 48 h; Potency, µM (doses to about 46.1 µM), for inactives: at the highest dose activity, negative = toxicity, hits mostly cytotoxic; AID 686971; 2% of 360,000 active;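 note: potency is the fitted concentration of half-maximal effect; 0% = DMSO wells and -100% = cell-free medium wells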
#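 HT-1080-IDH1KD cells (IDH1 knocked down), 750/well in RPMI with 5% FBS, treated with compound 48 h at 37 degrees C. Viability by CellTiter-Glo luminescence, normalised to DMSO and no-cell wells; concentration-response curves classed.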
# KB-3-1 cytotox = KB-3-1 parental cell cytotoxicity | KB-3-1 viability, CellTiter-Glo ATP luminescence, 72 h | Potency, µM (highest dose often 46.1 µM), usual class: cytotoxic | 1.4% of 400,000 active | AID 1347075; note: potency is the fitted concentration of half-maximal effect; nearly all actives have a fitted effect of over 60% in size
#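 Screening of KB-3-1 cells (DMEM, 10% FBS, phenol-red free) ran from lowest to highest compound concentration; after 72 h at 37 °C viability was read luminescently and curves fitted.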
# IL1B secr inh = inflammasome signaling inhibition, IL-1 beta readout. THP-1 LPS/ATP IL-1B secretion, AlphaLISA, 16 h; active compounds read low. activity change, % at 57.5 µM. 4.7% of 360,000 active. AID 743279; in the data active = activity change below about -50%; inconclusive = mostly about -30% to -49%
#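 Secreted IL-1B measured by AlphaLISA bead assay after 16 h compound exposure of THP-1 cells; compounds (final up to 57.5 uM) added 1 h before LPS (250 ng/mL) and ATP (1.25 mM) stimulation; lower signal means less secretion.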
# KB-V1 cytotox = KB-V1 MDR subline cytotoxicity | KB-V1 MDR cells viability, CellTiter-Glo, 72 h | Potency, µM (top dose mostly 46.1 µM), usual class: cytotoxic | 3.4% of 400,000 active | AID 1347076; note: potency is the fitted concentration of half-maximal effect; nearly all actives have a fitted effect of over 60% in size
#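 Cytotoxicity toward P-gp-expressing KB-V1 cells was determined as loss of CellTiter-Glo luminescence after 72 h at 37 degrees C. Compounds were tested in quantitative HTS format across a concentration range, with curves fitted to normalized data.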
# The depositor's hits bear a star; i = inactive; u = inconclusive; x = no result shown. Unless noted, calls come from the whole dose curve; as a rule, active = well fitted curve in the direction sought with a large enough effect; inconclusive = small, poorly fitted or top-dose-only effect, or another doubt; inactive = no such curve, though single readings can be large; an effect the other way counts as inactive or inconclusive. Unless noted, % is set by controls: 0 for no effect and ±100 for the full control effect.
SMILES,HT1080NT lethal,HT1080 IDH1KD tx,KB-3-1 cytotox,IL1B secr inh,KB-V1 cytotox
NC(=NCCc1ccccc1)NC(=O)c1cc(Cl)ccc1O,-12%,-22%,u,-11,u
CCOc1ccc(NC2OC(CO)C(O)C(O)C2O)c([N+](=O)[O-])c1 (configuration not stated),2%,13%,i,16,i
c1ccc(CN2CCN(c3nc(-c4ccccn4)nc4ccccc34)CC2)cc1,0%,-17%,i,10,i
O=C(Nc1ccc(S(=O)(=O)N2CCN(Cc3ccccc3)CC2)cc1)c1cnccn1,-6%,-13%,10µM*,0,2.3µM*
O=C(c1cc(-c2ccccc2O)on1)N1CCCCCC1,10%,2%,i,-8,i
CCCN(CC(=O)Nc1ccc(F)c(F)c1F)C(=O)CCc1nc2ccccc2c(=O)[nH]1,-6%,-6%,u,13,u
Cc1ccc(C(=O)c2c(C)oc3c2C(=O)C(=O)c2ccccc2-3)cc1,u,u,u,-121*,5.2µM*
COCCn1c(SCc2nnc(-c3ccccc3)o2)nc2sc3c(c2c1=O)CCC3,3%,-1%,i,0,6.5µM*
CCn1c(SCC(=O)c2c[nH]c3ccccc23)nnc1-c1cccs1,u,u,16µM*,35,u
NC(c1csc(Nc2ccc(C(F)(F)F)cn2)n1)C1CCCCC1 (configuration not stated),u,18µM*,u,-66*,u
CCOc1cc(C)c(S(=O)(=O)Nc2ccc(Cl)cn2)cc1C,-18%,-2%,i,-2,u
CC(C)n1cnc2c(Nc3cccc(Cl)c3)nc(NCCCO)nc21,-14%,u,i,-95*,i
OC1(c2ccc(Cl)cc2)CCN(Cc2cn[nH]c2-c2ccc(F)cc2)CC1,21µM*,u,i,u,i
COc1ccc(/C=C/C(=O)c2ccc3ccccc3c2O)cc1CN1CCOCC1,-27%,-12%,i,-67*,i
Cn1c(=O)c2c(nc(/C=C/c3cccc(Cl)c3)n2C)n(C)c1=O,13%,10%,i,7,i
CCOc1cc(-c2sc(Nc3ccccc3)n[n+]2C)ccc1OC,-3%,0%,i,-5,u
CC(C)(C)OC(=O)N(CC1CCNCC1)C(=O)c1[nH]c(C(F)(F)F)nc1-c1ccccc1,8%,0%,i,-27,i
COC(=O)c1c(NC(=O)c2cccs2)sc2c1CCC(C)C2 (configuration not stated),10%,5%,i,-12,i
CCCCCCCCN1C(=O)[C@H](CC(=O)NCc2ccccc2)C[C@@]2(C(=O)OCC)CCCC=C12,u,u,i,-72*,u
Cn1nc([N+](=O)[O-])nc1Oc1ccccc1,15%,8%,i,0,u
c1ccc(OCCNc2nc(NCC3CC3)nc3cc(-c4ccccc4)sc23)cc1,15µM*,u,u,-106*,u
CCOc1cc(/C=N/Nc2cc(C)nc(-n3nc(C)cc3C)n2)ccc1O,5.8µM*,5.8µM*,i,113,i
COc1ccc2ncnc(NCc3cccs3)c2c1-c1ccc2c(c1)OCO2,x,x,u,x,i
COc1cc(C#N)ccc1OCC(=O)Nc1cccc(S(=O)(=O)N(C)c2ccccc2)c1,-17%,-23%,i,-1,u
O=C(NCCc1ccccc1)C1CCN(S(=O)(=O)N2CCCCCC2)CC1,-5%,-1%,i,-4,i
SMILES,HT1080NT lethal,HT1080 IDH1KD tx,KB-3-1 cytotox,IL1B secr inh,KB-V1 cytotox
CCCC1CCc2c(sc(NC(=O)OCC)c2C#N)C1 (configuration not stated),u,18µM*,u,u,5.8µM*
CCn1c(C(=O)NC2CCC(C)CC2)cc2sccc21 (configuration not stated),-2%,3%,i,-3,i
CC(OC(=O)C1=COCCO1)C(=O)NC1CCCCC1 (configuration not stated),6%,3%,i,-2,i
CC(OC(=O)Cn1cnc2c1c(=O)n(C)c(=O)n2C)C(=O)N(C)c1ccccc1 (configuration not stated),-6%,-1%,i,47,i
COc1ccc2nc(Nc3nc(C)c(C(C)=O)s3)sc2c1,-22%,u,i,-27,18µM*
COc1cccc(-c2coc3c(C)c4oc(=O)c(CCC(=O)O)c(C)c4cc23)c1,u,u,i,-60*,i
Oc1ccc(C[C@@H](CN2CCCC2CN2C(=S)NC[C@@H]2Cc2ccccc2)N2C[C@H](Cc3ccccc3)N(CC3CCCCCC3)C2=S)cc1 (some centres not stated),-3%,-15%,i,-8,u
COc1cc(/C=C/C(=O)N(C)CC(=O)Nc2ccccc2SC)cc(OC)c1OC,10%,9%,i,14,13µM*
CN(C)CCN(Cc1cc2cc3c(cc2[nH]c1=O)OCCO3)C(=S)NCC1CCCO1 (configuration not stated),-6%,-4%,i,0,i
COc1ccc(NC(=O)c2cc(C3CCCCN3C(=O)CCCc3ccccc3)on2)c(C)c1 (configuration not stated),6%,7%,i,2,i
Cc1cc(NC(=O)C(C)SCC(=O)OCC(=O)N(Cc2ccccc2)C(C)(C)C)no1 (configuration not stated),5%,9%,i,i,i
Cc1ccccc1Nc1c(-c2ccccn2)nc2ccccn12,u,u,u,-23,u
CC1(c2nc3ccccc3[nH]2)c2ccccc2C(=O)N1Cc1ccccn1 (configuration not stated),19%,4%,u,20,i
CCn1cc([N+](=O)[O-])c(C(=O)Nc2nc3ccc(OC)cc3s2)n1,u,-1%,i,-59*,i
COc1ccc2[nH]c(=O)c3c(c2c1)OC(C)(C)C=C3,u,u,u,-106*,u
COCCSc1nnc(NC(=O)CCS(=O)(=O)c2ccccc2)s1,u,23µM*,i,-103*,i
CSc1cccc(NC(=O)c2ccc(CN3CCc4ccccc4C3)cc2)c1,-27%,u,u,-88*,u
CCOC(=O)c1c(C)c(-c2ccccc2)n(CC(=O)Nc2ccc(OCC)cc2)c1C,x,x,i,x,i
O=S(=O)(c1ccccc1)N1CCN(Cc2ccccc2)c2ccccc21,-7%,0%,i,-5,18µM*
Oc1ccc(C[C@H]2CNC(=S)N2CC2CCCN2C[C@H](Cc2ccccc2)N2C[C@H](Cc3ccc(O)cc3)N(CC3CCCCC3)C2=S)cc1 (some centres not stated),u,26µM*,u,u,u
CS(=O)(=O)N1CCC(Oc2ccccc2C(=O)N2CCNC(=O)C2)CC1,12%,24%,i,22,u
CC1NC(=O)NC1CCCCCC(=O)Nc1ccc(F)c(Cl)c1 (configuration not stated),-1%,-5%,i,-116*,i
Cc1ccc(S(=O)(=O)N(C)C)cc1NC(=O)CSc1nc2ccccc2[nH]1,1%,0%,i,0,15µM*
